In PubChem BioAssay AID1159580 (chemical genetic matrix, 2015):
About 2,000 (36%) of roughly 5,500 compounds were called active. About 18% were inconclusive and are not listed. Cut-off read from the data, not from the text of the source: active = normalized growth mostly below about 0.91 (no sharp cut-off); inconclusive = no clear call, values can overlap the other calls; inactive = mostly above about 0.92. Some of the results follow.

Assay: chemical genetic growth profiling, strain panel (AID 1159580);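 note: tested at 20 µM; growth read once vehicle control cultures reached saturation at 30 °C; 1 = growth at the plate median or of vehicle wells; lower values mean less growth of the strain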
Conditions: S. cerevisiae deletion strains, growth OD

Measured: normalized growth

COc1cc([C@@H]2c3cc4c(cc3[C@@H](O)C3COC(=O)C32)OCO4)cc(OC)c1O (stereo not given in full)
inactive: locus YAL021C, strain ccr4, stronger effect = lower value 0.971 | locus YAL026C, strain drs2, stronger effect = lower value 0.982 | locus YAL030W, strain snc1, stronger effect = lower value 0.986 | locus YBL061C, strain skt5, stronger effect = lower value 0.988 | locus YBR009C, strain hhf1, stronger effect = lower value 0.988 | locus YBR023C, strain chs3, stronger effect = lower value 1 | locus YBR171W, strain sec66, stronger effect = lower value 0.996 | locus YBR231C, strain swc5, stronger effect = lower value 1 | locus YBR279W, strain paf1, stronger effect = lower value 0.997 | locus YCL011C, strain gbp2, stronger effect = lower value 0.988 | locus YCL016C, strain dcc1, stronger effect = lower value 0.981 | locus YCL061C, strain MRC1, stronger effect = lower value 0.978 | locus YCL069W, strain vba3, stronger effect = lower value 0.985 | locus YCR088W, strain abp1, stronger effect = lower value 0.988 | locus YDL005C, strain med2, stronger effect = lower value 0.979 | locus YDL040C, strain nat1, stronger effect = lower value 0.981 | locus YDR001C, strain nth1, stronger effect = lower value 0.977 | locus YDR069C, strain doa4, stronger effect = lower value 0.988 | locus YDR137W, strain rgp1, stronger effect = lower value 1 | locus YDR159W, strain sac3, stronger effect = lower value 0.994 | locus YDR195W, strain ref2 0.944 | locus YDR297W, strain sur2, stronger effect = lower value 0.989 | locus YDR334W, strain swr1, stronger effect = lower value 0.977 | locus YDR335W, strain msn5, stronger effect = lower value 0.985 | locus YDR392W, strain spt3, stronger effect = lower value 1.01 | locus YEL003W, strain gim4, stronger effect = lower value 0.997 | locus YEL037C, strain rad23, stronger effect = lower value 0.981 | locus YEL061C, strain CIN8 (second series), stronger effect = lower value 0.991 | locus YER015W, strain faa2, stronger effect = lower value 0.993 | locus YER016W, strain bim1, stronger effect = lower value 0.987 | locus YER111C, strain swi4, stronger effect = lower value 0.981 | locus YER155C, strain BEM2 (second series), stronger effect = lower value 1.01 | locus YFR010W, strain ubp6, stronger effect = lower value 0.973 | locus YGL167C, strain pmr1, stronger effect = lower value 0.975 | locus YGL173C, strain kem1, stronger effect = lower value 0.992 | locus YGL227W, strain vid30, stronger effect = lower value 0.995 | locus YGL240W, strain doc1, stronger effect = lower value 1.01 | locus YGL253W, strain hxk2, stronger effect = lower value 0.934 | locus YHR013C, strain ard1, stronger effect = lower value 0.964 | locus YHR027C, strain rpn1, stronger effect = lower value 0.986 | locus YHR030C, strain SLT2, stronger effect = lower value 1.03 | locus YHR079C, strain IRE1, stronger effect = lower value 1.04 | locus YHR142W, strain chs7, stronger effect = lower value 0.971 | locus YJL092W, strain hpr5, stronger effect = lower value 0.977 | locus YJL095W, strain BCK1 (second series), stronger effect = lower value 0.981 | locus YJL095W, strain BCK1, stronger effect = lower value 1.02 | locus YJL115W, strain asf1, stronger effect = lower value 0.966 | locus YJL129C, strain trk1, stronger effect = lower value 0.977 | locus YJL154C, strain vps35, stronger effect = lower value 0.985 | locus YJL164C, strain tpk1, stronger effect = lower value 0.967 | locus YJL166W, strain qcr8, stronger effect = lower value 0.997 | locus YJL187C, strain SWE1, stronger effect = lower value 1 | locus YJR066W, strain TOR1, stronger effect = lower value 0.993 | locus YKL160W, strain elf1, stronger effect = lower value 0.973 | locus YKR026C, strain gcn3, stronger effect = lower value 0.991 | locus YKR091W, strain srl3, stronger effect = lower value 0.978 | locus YLL001W, strain dnm1, stronger effect = lower value 0.953 | locus YLL026W, stronger effect = lower value 0.987 | locus YLL041C, strain sdh2, stronger effect = lower value 0.979 | locus YLR027C, strain aat2, stronger effect = lower value 0.991 | locus YLR113W, strain HOG1, stronger effect = lower value 1.03 | locus YLR221C, strain rsa3, stronger effect = lower value 1.02 | locus YLR258W, strain gsy2, stronger effect = lower value 0.985 | locus YLR262C, strain YPT6 (second series), stronger effect = lower value 1.05 | locus YLR320W, strain mms22, stronger effect = lower value 1.02 | locus YLR342W, strain FKS1, stronger effect = lower value 0.986 | locus YLR357W, strain rsc2, stronger effect = lower value 0.966 | locus YLR370C, strain arc18, stronger effect = lower value 0.983 | locus YLR384C, strain iki3, stronger effect = lower value 0.982 | locus YML120C, strain ndi1, stronger effect = lower value 0.985 | locus YMR058W, strain fet3, stronger effect = lower value 0.979 | locus YMR125W, strain sto1, stronger effect = lower value 0.979 | locus YMR129W, stronger effect = lower value 0.997 | locus YMR205C, strain PFK2, stronger effect = lower value 0.965 | locus YMR231W, strain pep5, stronger effect = lower value 0.977 | locus YNL071W, strain lat1, stronger effect = lower value 0.991 | locus YNL183C, strain NPR1, stronger effect = lower value 0.997 | locus YNL209W, strain ssb2, stronger effect = lower value 0.993 | locus YNL248C, strain rpa49, stronger effect = lower value 0.959 | locus YNL322C, strain KRE1 (second series), stronger effect = lower value 0.991 | locus YNR049C, strain mso1, stronger effect = lower value 0.986 | locus YOR001W, strain rrp6, stronger effect = lower value 0.979 | locus YOR070C, strain gyp1, stronger effect = lower value 0.983 | locus YOR080W, strain dia2, stronger effect = lower value 1 | locus YOR083W, strain WHI5, stronger effect = lower value 0.982 | locus YOR106W, strain vam3, stronger effect = lower value 0.958 | locus YOR231W, strain MKK1, stronger effect = lower value 1.03 | locus YOR265W, strain rbl2, stronger effect = lower value 0.987 | locus YOR270C, strain vph1, stronger effect = lower value 0.94 | locus YOR290C, strain snf2, stronger effect = lower value 0.952 | locus YPL051W, strain arl3, stronger effect = lower value 1.03 | locus YPL078C, strain atp4, stronger effect = lower value 0.949 | locus YPL106C, strain sse1, stronger effect = lower value 0.99 | locus YPL240C, strain hsp82, stronger effect = lower value 0.994 | locus YPL256C, strain CLN2, stronger effect = lower value 1.02
